Records with an inconclusive call do not appear. Active and inactive are the calls of the source. Unless noted, calls follow the shape of the dose curve; as a rule, active = well fitted curve in the direction sought with a large enough effect in the repeat runs; inconclusive = weak or mixed curves; inactive = no such curve, though single readings can be large; an effect the other way counts as inactive or inconclusive.

The values below come from PubChem BioAssay (Tox21).

A short description of assay [1]: qHTS RealTime-Glo MT Cell Viability Assay in HEK293 cells - 0 hour (AID 1224880). Also: top concentration of the series differs between compounds; nearly all actives have a fitted effect of over 45% in size. Summed up:
(§1)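 Viable HEK293 cells reduce a cell-permeant prosubstrate; the product diffuses out and is consumed by NanoLuc in the medium to give light. Compounds went in after a 5 h incubation and plates were read over the treatment course.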
In general terms: In qHTS, concentration-response curves come from the screen itself.

A short description of assay [2]: A CellTox Green Cytotoxicity Assay to monitor cytotoxicity in HEK293 cells - 32 hour (AID 1224881). Also: nearly all actives have a fitted effect of over 40% in size. Summed up:
(§2)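 Fluorescence intensity, read at 0, 8, 16, 24, 32 and 40 h of compound treatment, reflected dye binding to DNA of dead HEK293 cells; compounds (23 nL, DMSO) were added 5 h after plating cells with reagent.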

The nature of assay [3]: A CellTox Green Cytotoxicity Assay to monitor cytotoxicity in HepG2 cells - 0 hour (AID 1224882). Also: nearly all actives have a fitted effect of over 35% in size. Summed up:
(§3)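 Using 1536-well format, dye-containing HepG2 suspension was seeded, allowed 5 h at 37 C/5% CO2, dosed by pintool with compounds, positive and negative controls, and imaged for fluorescence across 40 h.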

A short description of assay [4]: A CellTox Green Cytotoxicity Assay to monitor cytotoxicity in HepG2 cells - 32 hour (AID 1224883). Also: nearly all actives have a fitted effect of over 50% in size. The gist of the method: as §3
The nature of assay [5]: A CellTox Green Cytotoxicity Assay to monitor cytotoxicity in HEK293 cells - 8 hour (AID 1224884). Also: nearly all actives have a fitted effect of over 35% in size. The gist of the method: as §2
Assay [6] in a line: qHTS RealTime-Glo MT Cell Viability Assay in HepG2 cells - 16 hour (AID 1224885). Also: nearly all actives have a fitted effect of over 50% in size. The gist of the method: (§4)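 HepG2 cells (600/well) were dispensed with RealTime-Glo reagents, incubated 5 h at 37 °C, then treated with compounds in DMSO for up to 40 h. Nonlytic NanoLuc luminescence reflecting viable cells was read at each stated time point.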
Assay [7] in a line: qHTS RealTime-Glo MT Cell Viability Assay in HEK293 cells - 24 hour (AID 1224886). Also: nearly all actives have a fitted effect of over 50% in size. Also: potency is read from the fitted curve at half-maximal effect. The gist of the method: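 HEK293 cells seeded with NanoLuc/prosubstrate reagent, rested 5 h at 37 C, then dosed and kept at 37 C up to 40 h. Nonlytic real-time luminescence from viable cells read at 0, 8, 16, 24, 32 and 40 h.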
The nature of assay [8]: qHTS RealTime-Glo MT Cell Viability Assay in HEK293 cells - 8 hour (AID 1224887). Also: nearly all actives have a fitted effect of over 50% in size. Also: potency is read from the fitted curve at half-maximal effect. The gist of the method:
as §1

A short description of assay [9]: A CellTox Green Cytotoxicity Assay to monitor cytotoxicity in HEK293 cells - 16 hour (AID 1224888). Also: nearly all actives have a fitted effect of over 35% in size. The gist of the method:
as §2

Assay [10] can be described thus: qHTS RealTime-Glo MT Cell Viability Assay in HepG2 cells - 0 hour (AID 1224889). Also: nearly all actives have a fitted effect of over 50% in size. The gist of the method: as §4
Assay [11] in a line: A CellTox Green Cytotoxicity Assay to monitor cytotoxicity in HepG2 cells - 8 hour (AID 1224890). Also: nearly all actives have a fitted effect of over 45% in size. Summed up:
as §3

The nature of assay [12]: qHTS assay to identify small molecule antagonists of the estrogen receptor alpha (ER-alpha) signaling pathway using the BG1 cell line in the presence of 0.1 nM 17-beta-estradiol - cell viability counter screen (AID 1259241). Also: nearly all actives have a fitted effect of over 40% in size. Summed up: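 Cells were plated and left 24 hr, compounds in DMSO were pinned in, 17beta-estradiol was added to 0.1 nM final, and after 22 hr CellTiter-Fluor reagent was added for 30 min before fluorescence was read.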

Assay [13] can be described thus: qHTS assay to identify small molecule antagonists of the androgen receptor (AR) signaling pathway using the MDA cell line in the presence of 0.5 nM R1881 - cell viability counter screen (AID 1259242). Also: nearly all actives have a fitted effect of over 45% in size. Summed up:
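Viability of MDA-kb2 cells was multiplexed with the luciferase AR readout; after 16 hr with compounds and R1881 at 0.5 nM final, CellTiter-Fluor fluorescence was recorded.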

Assay [14] deals with Estrogen receptor (Homo sapiens) (UniProt P03372). Briefly: qHTS assay to identify small molecule antagonists of the estrogen receptor alpha (ER-alpha) signaling pathway using the BG1 cell line in the presence of 0.1 nM 17-beta-estradiol (AID 1259244). Also: nearly all actives have a fitted effect of over 50% in size. The gist of the method: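 Estradiol at 0.1 nM (final) stimulates the endogenous ER-alpha of VM7Luc4E2 cells carrying an ERE-driven luciferase; compounds are co-incubated 22 h at 37C and luciferase output quantified by luminescence.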

Assay [15] in a line: qHTS assay to identify small molecule phospholipidosis (PLD) inducers (AID 1259344; active = well fitted curve in the direction sought with a large enough effect; an effect the other way counts as inactive or inconclusive). Summed up: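 HepG2 cells, 900/well, treated with compound plus LipidTOX Red for 24 h at 37 C; amiodarone positive and DMSO negative controls. Fixed with paraformaldehyde/Hoechst, then high-content imaging scored LipidTOX pit count and integrated intensity per well and per cell.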
Assay [16] is described as follows: qHTS assay to identify small molecule HDAC inhibitors (AID 1259364).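 Also: wild-type HCT-116 cells with endogenous class I/II HDAC activity; top concentration of the series differs between compounds; nearly all actives have a fitted effect of over 45% in size.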 Summed up: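 Read-out: luminescence of HDAC-Glo I/II reagent, 30 min RT, reflecting class I/II deacetylase activity in whole HCT-116 cells pre-exposed 2 h to DMSO-dissolved compounds.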
Assay [17] can be described thus: qHTS assay to identify small molecule HDAC inhibitors - cell viability counter screen (AID 1259365). Summed up: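 Counter screen in wild-type HCT-116 cells: compounds dissolved in DMSO are pin-transferred onto overnight-plated cells and left 2hr at 37C. ATP-based CellTiter-Glo luminescence then measures viable cells.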
The nature of assay [18]: qHTS assay to identify small molecule agonists of the sonic hedgehog signaling (Shh) pathway - cell viability counter screen (AID 1259366). Also: nearly all actives have a fitted effect of over 50% in size. The gist of the method:
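Cells are plated at 2,000 per well and left 4hr at 37C, 5% CO2 before compound addition. After 23hr of treatment, CellTiter-Fluor reagent is added for 1hr at 37C and fluorescence is measured.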

The nature of assay [19]: qHTS assay to identify small molecule antagonists of the sonic hedgehog signaling (Shh) pathway - cell viability counter screen (AID 1259367). Also: nearly all actives have a fitted effect of over 55% in size. The gist of the method:
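NIH/3T3-derived Gli1-Luc reporter cells, 2,000/well, plated 4 hr before compound addition, then stimulated with conditioned medium for 24 hr at 37C. Viability measured in the same wells by CellTiter-Fluor fluorescence, reagent added at 23 hr for 1 hr.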

Assay [20] addresses Androgen receptor (Homo sapiens) (UniProt P10275). Put plainly: qHTS assay to identify small molecule antagonists of the androgen receptor (AR) signaling pathway using the MDA cell line in the presence of 0.5 nM R1881 (AID 1259243). Also: nearly all actives have a fitted effect of over 50% in size. The gist of the method:
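Reporter cells cultured without CO2 receive test chemicals, then 0.5 nM R1881 final; after 16 hr at 37C, ONE-Glo is added and light output recorded.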

Chain of Estrogen receptor (Homo sapiens) (P03372 whole entry, looked up): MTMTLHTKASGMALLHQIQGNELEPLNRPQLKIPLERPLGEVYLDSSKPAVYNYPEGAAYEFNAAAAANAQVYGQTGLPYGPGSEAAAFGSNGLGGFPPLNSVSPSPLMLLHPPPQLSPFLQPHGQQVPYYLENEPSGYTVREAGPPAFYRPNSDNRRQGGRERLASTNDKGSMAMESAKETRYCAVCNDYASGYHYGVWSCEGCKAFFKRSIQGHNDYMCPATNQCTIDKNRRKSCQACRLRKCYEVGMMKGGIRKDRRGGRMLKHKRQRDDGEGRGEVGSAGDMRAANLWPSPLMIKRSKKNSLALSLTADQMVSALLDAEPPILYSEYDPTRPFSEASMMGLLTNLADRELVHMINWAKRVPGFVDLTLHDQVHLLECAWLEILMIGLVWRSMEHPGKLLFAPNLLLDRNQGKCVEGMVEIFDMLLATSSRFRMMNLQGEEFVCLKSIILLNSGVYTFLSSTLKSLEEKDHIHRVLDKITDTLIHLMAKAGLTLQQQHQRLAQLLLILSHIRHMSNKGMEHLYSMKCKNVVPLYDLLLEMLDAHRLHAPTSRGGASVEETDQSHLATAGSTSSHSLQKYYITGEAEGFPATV
Chain of Androgen receptor (Homo sapiens) (P10275 whole entry, looked up): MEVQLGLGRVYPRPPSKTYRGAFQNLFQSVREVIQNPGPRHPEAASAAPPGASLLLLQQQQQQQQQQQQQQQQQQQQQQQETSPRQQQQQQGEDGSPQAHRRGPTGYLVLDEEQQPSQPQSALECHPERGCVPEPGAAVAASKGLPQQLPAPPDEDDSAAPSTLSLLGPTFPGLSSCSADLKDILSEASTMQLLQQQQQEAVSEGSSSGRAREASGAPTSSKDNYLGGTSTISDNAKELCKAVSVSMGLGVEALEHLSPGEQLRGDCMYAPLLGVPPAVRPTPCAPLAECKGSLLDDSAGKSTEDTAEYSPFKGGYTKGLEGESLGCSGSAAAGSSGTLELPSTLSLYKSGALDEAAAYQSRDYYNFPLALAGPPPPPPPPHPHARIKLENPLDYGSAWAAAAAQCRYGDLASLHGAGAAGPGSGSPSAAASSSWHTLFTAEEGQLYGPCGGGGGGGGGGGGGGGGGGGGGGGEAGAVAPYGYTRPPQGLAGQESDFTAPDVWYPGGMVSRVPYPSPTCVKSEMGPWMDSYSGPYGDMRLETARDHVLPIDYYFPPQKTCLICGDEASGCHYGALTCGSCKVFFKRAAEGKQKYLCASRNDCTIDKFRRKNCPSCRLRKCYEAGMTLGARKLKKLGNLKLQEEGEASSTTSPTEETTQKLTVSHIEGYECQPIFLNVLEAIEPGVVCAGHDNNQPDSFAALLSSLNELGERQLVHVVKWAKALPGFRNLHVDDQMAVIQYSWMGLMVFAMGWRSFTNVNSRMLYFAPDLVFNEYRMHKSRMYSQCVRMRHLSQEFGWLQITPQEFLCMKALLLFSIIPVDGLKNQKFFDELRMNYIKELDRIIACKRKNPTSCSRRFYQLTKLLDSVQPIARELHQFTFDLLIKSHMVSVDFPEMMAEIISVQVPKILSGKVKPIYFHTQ

In the case of `O=C(NC(Cc1cc(=O)[nH]c2ccccc12)C(=O)O)c1ccc(Cl)cc1` (centres undefined), the Potency result in assay [1], in assay [2], in [3], in [4], in assay [5] and in assay [6] was “inactive” each time. In addition, the Potency result in assay [7], in [8], in assay [9], in assay [10], in assay [11] and in assay [12] was “inactive” in each case. For the same compound, the Potency result in [13], in [14], in assay [15], in assay [16], in assay [17] and in assay [18] was “inactive” in each case. Further, in [19], the Potency entry is “inactive”.
`CSCC[C@H](NC(=O)[C@H](Cc1c[nH]c2ccccc12)NC(=O)CCNC(=O)OC(C)(C)C)C(=O)N[C@@H](CC(=O)O)C(=O)N[C@@H](Cc1ccccc1)C(N)=O`: the Potency entry in assay [1], in [2], in [3], in assay [4], in [5] and in [6] was “inactive” each time. For the same compound, the Potency result in [7], in assay [8], in assay [9], in assay [10], in assay [11] and in assay [12] was “inactive” each time. Further, the Potency entry in assay [13], in [14], in assay [15], in assay [16], in assay [17] and in [18] was “inactive” throughout. For the same compound, in assay [19], the Potency entry is “inactive”.
In the case of `CN1C(CSCC(F)(F)F)Nc2cc(Cl)c(S(N)(=O)=O)cc2S1(=O)=O` (centres undefined), the Potency entry in [1], in assay [2], in assay [3], in [4], in assay [5] and in assay [6] was “inactive” throughout. Further, the Potency entry in assay [9], in assay [10], in [11], in assay [12], in assay [13] and in assay [20] was “inactive” each time. The Potency entry in assay [14], in assay [15], in assay [16], in [17], in [18] and in assay [19] was “inactive” throughout. The Potency in [7] is 16.9 µM (active); in [8], 19 µM (active).
Take `O=C(O)CCS`: the Potency entry in [1], in assay [2], in assay [3], in [4], in assay [5] and in [6] was “inactive” throughout. The Potency result in assay [7], in assay [8], in assay [9], in assay [10], in assay [11] and in assay [12] was “inactive” throughout. Moreover, the Potency result in assay [13], in assay [14], in assay [16], in assay [17], in assay [18] and in assay [19] was “inactive” in each case.
With `CC12CC3CC(C)(C1)CC(N)(C3)C2`, the Potency entry in assay [1], in [2], in assay [3], in assay [4], in assay [5] and in [6] was “inactive” throughout. Further, the Potency entry in [7], in [8], in [9], in [10], in assay [11] and in assay [12] was “inactive” in each case. In addition, the Potency entry in assay [13], in [14], in [15], in assay [16], in assay [17] and in assay [19] was “inactive” throughout.
For the compound `CC(=O)OCCC(C)CC(C)(C)C` (centres undefined), the Potency result in assay [1], in assay [2], in assay [3], in [4], in assay [5] and in assay [6] was “inactive” throughout. Moreover, the Potency entry in assay [7], in assay [8], in assay [9], in [10], in assay [11] and in assay [12] was “inactive” throughout. Besides, the Potency result in assay [13], in assay [14], in [16], in assay [17], in [18] and in assay [19] was “inactive” throughout.
Turning to `C=CCOC(=O)COCCC(C)C`, the Potency entry in [1], in assay [2], in assay [3], in assay [4], in assay [5] and in assay [6] was “inactive” in each case. The Potency result in assay [7], in assay [8], in assay [9], in [10], in [11] and in assay [12] was “inactive” each time. Further, the Potency result in assay [13], in assay [14], in assay [16], in assay [17] and in assay [18] was “inactive” throughout.
